# Test results reported in PubChem BioAssay.
# System: Inhibin beta A chain (activin A)
# Experiment: INHBA (activin A) binders on microarrays, primary screen, biochemical, small-molecule microarray, 635 nm fluorescence scan (AID 1107);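 also: mouse activin A protein probed at 4.33 µg/mL on printed slides; score merges bound-protein fluorescence near 667 nm with spot signal-to-noise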
# Conditions: small-molecule microarray binding, higher = more signal
row,SMILES,composite z-score
1,O=C(O)[C@H](Cc1ccccc1)n1cc(-c2ccccn2)nn1,0.325
2,COC(=O)c1c(CC[C@@H](CO)NC(=O)N[C@H](Cn2cc(-c3ccccc3C)nn2)C(C)C)oc(C(C)=O)c1C(=O)OC,-0.252
3,COc1ccc(NN2C(C(O)c3ccco3)C=CC3C(=O)N(C4CCCCC4)C(=O)C32)cc1 (stereo unspecified),0.725
4,Cc1c(NC(=O)/C(C#N)=C/C=C/c2ccc(N(C)C)cc2)c(=O)n(-c2ccccc2)n1C,1.08
5,CN1C2C=C(CCCO)C(C3C(=O)N(C(N)=O)C(=O)C32)C1c1cccs1 (stereo unspecified),0.418
6,CC(C)CNC(=O)[C@@]1(c2ccc([N+](=O)[O-])cc2)CC(=O)N(C2CCCCC2)[C@@H]1c1ccc(CO)cc1I,0.138
7,COCCOC(=O)N1C(=O)[C@@]2(c3cc(C#CC4(O)CCCCCC4)ccc31)[C@H](C(N)=O)[C@H]1C(=O)O[C@H](c3ccccc3)[C@H](c3ccccc3)N1[C@@H]2c1ccc(O)cc1,0.496
8,COC(=O)[C@@]1(Cc2ccccc2)[C@H]2c3cc(C(=O)N4CCCC4)n(Cc4cc(F)cc5c4OCOC5)c3C[C@H]2CN1C(=O)c1ccccc1,0.538
9,CCOC(=O)C[C@H]1[C@H](OC(=O)c2ccccc2-c2ccccc2)[C@@H](NC(=O)CC(C)C)c2cc(OCCCO)ccc2N1C(=O)c1ccc2ccccc2n1,1.08
10,C=CCN1Cc2ccccc2C[C@@]2(N=C(c3ccc(OCCCO)cc3)O[C@H]2c2ccccc2)C1=O,1.03
11,COCCOC(=O)N1C(=O)[C@@]2(c3cc(C#CC4(O)CCCCCC4)ccc31)[C@H](C(=O)N1CCCCCCC1)[C@H]1C(=O)O[C@H](c3ccccc3)[C@H](c3ccccc3)N1[C@@H]2c1ccc(OCCO)cc1,1.68
